Screening data as filed in PubChem BioAssay.
HttQ103 aggreg = reduces HttQ103-GFP aggregates in PC12 cells; PC12 HttQ103-GFP aggregates, Acumen cytometry, 40 h; Potency, µM (doses to about 46.1 µM), inactives show at the top dose activity change, negative = inhibition, hits mostly inhibitors; 1.1% of 220,000 active; active means well fitted curve in the direction sought with a large enough effect; inconclusive means small, poorly fitted or top-dose-only effect, or another doubt; inactive means no such curve, though single readings can be large; an effect the other way counts as inactive or inconclusive; further: on the % scale 0 is the no-effect control and ±100 the full control effect; nearly all actives have a fitted effect of over 60% in size
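Aggregates are detected as GFP objects 1–25 µm with signal 6 STDEV over background in lysates of induced PC12 cells. These carry Huntingtin exon 1 with 103 glutamines fused to GFP under an ecdysone promoter; compounds titrated.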
ALDH1A1 inh = inhibitors of human aldehyde dehydrogenase 1A1 | P00352 | Purified ALDH1A1, NADH fluorescence, propionaldehyde substrate | Potency, µM (doses to about 75.3 µM), without a hit: top-dose activity, negative = inhibition, most hits filed as inhibitors | 7.3% of 220,000 active | AID 1030;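 further: plate controls were no enzyme wells and a reference inhibitor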
Target sequence (P00352 whole entry, looked up): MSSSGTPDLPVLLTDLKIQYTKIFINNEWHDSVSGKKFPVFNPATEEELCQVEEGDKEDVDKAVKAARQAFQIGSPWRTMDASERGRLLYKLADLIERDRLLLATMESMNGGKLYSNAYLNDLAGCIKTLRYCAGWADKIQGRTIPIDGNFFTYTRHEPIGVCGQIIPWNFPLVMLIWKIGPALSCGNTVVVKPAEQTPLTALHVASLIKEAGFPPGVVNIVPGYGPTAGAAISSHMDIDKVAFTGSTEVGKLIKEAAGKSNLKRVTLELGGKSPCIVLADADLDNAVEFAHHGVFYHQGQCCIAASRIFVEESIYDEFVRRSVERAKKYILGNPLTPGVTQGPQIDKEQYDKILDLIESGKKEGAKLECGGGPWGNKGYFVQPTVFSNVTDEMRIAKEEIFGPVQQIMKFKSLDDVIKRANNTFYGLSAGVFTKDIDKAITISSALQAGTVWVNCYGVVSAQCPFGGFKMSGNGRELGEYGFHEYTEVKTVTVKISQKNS
HTT ATP protect = cytoprotection in Huntington HTT-Q103 PC12 cell model; PC12 HTT-Q103 induced, cytoprotection, ATP luminescence, 40 h; Potency, µM (doses to about 56.4 µM), without a hit: cytoprotection (ATP increase), usual class: activators; 0.14% of 230,000 active; AID 1471; active means well fitted curve in the direction sought with a large enough effect; inconclusive means small, poorly fitted or top-dose-only effect, or another doubt; inactive means no such curve, though single readings can be large; an effect the other way counts as inactive or inconclusive; further: % of control where 0% means no effect; nearly all actives have a fitted effect of over 45% in size
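Huntington model: PC12 line, ecdysone-inducible HTTQ103 exon1–GFP, tebufenozide 100 nM. Test articles in a dose series. Endpoint luminescence from cellular ATP.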
KDM4E inh = JMJD2E (human) inhibition; AID 2147; 1.6% of 230,000 active; JMJD2E catalytic domain, FDH-coupled NADH fluorescence (FDH is formaldehyde dehydrogenase); Potency, µM (series often up to 57.1 µM), without a hit: top-dose activity change, negative = inhibition, hits mostly inhibitors;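 further: 0% = wells with enzyme and -100% = buffer wells without enzyme; nearly all actives have a fitted effect of over 50% in size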
HPGD inh = inhibitors of human 15-hydroxyprostaglandin dehydrogenase (HPGD) | P15428 | purified HPGD, NADH fluorescence kinetic, PGE2 substrate | Potency, µM, inactives show at the highest dose activity change, negative = inhibition, hits mostly inhibitors | 4.3% of 150,000 active | AID 894; further: on the % scale 0 is the no-effect control and ±100 the full control effect
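NADH formation kinetics: reaction with 30 uM PGE2 and 1 mM NAD+ (final), 20 nM enzyme, Tris-HCl pH 8 with Tween 20, after 15 min compound preincubation at room temperature. Fluorescence change, last versus first of five reads.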
Lamin A splicing = changes lamin A minigene splicing in HeLa cells. Potency, µM (titrated, usually from 46.1 µM), for inactives: at the highest dose ratio change, negative = inhibition, actives largely listed as inhibitors. HeLa LMNA splicing GFP/RFP minigene ratio, 48 h. 0.01% of 200,000 active. AID 1487; active means well fitted inhibition curve with a large enough effect in the signal ratio, with a control signal flat, not every such curve was filed as active; inconclusive means small, poorly fitted or top-dose-only effect, or effect the other way, or a change in a side signal; the % refers to the signal ratio; further: on the % scale 0 is the no-effect control and ±100 the full control effect
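Read-out is the ratio of GFP to DsRed2 object intensity, acquired by 488 nm laser-scanning cytometry on HeLa lamin A-EGFP minigene reporter cells. Compound incubation 48 hrs at 37 °C in Opti-MEM with 2% FBS; DMSO 0.5% final.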
* marks the source's active call; other numbers are inactive results; [ ] = dose if it differs, or a comment. Sampled rows, rich in hits. Any-hit rate of the full collection: about 9.2%. Unless noted, the call rests on the fitted dose curve; in most records, active means well fitted inhibition curve with a large enough effect (not every such curve was filed as active); inconclusive means small, poorly fitted or top-dose-only effect, or another doubt; inactive means no such curve, though single readings can be large or run the other way. Potency means the concentration at half of the fitted maximal effect.

For Cc1cc(C)nc(NC=C2C(=O)OC(C)(C)OC2=O)n1 the results were HttQ103 aggreg -4%[9.22 µM], ALDH1A1 inh 4µM*, HTT ATP protect 1%[10 µM] and KDM4E inh -6%.
Screening CCn1nc(C)c2c(-c3ccccc3)cc(=O)n(C(C)C(=O)NCc3cccc(OC)c3)c21 (centres undefined) returned Lamin A splicing -22%[46 µM].
CCOC(=O)CSc1nc(NCc2ccco2)c2ccccc2n1 was read as HttQ103 aggreg 8%, ALDH1A1 inh inconclusive, HTT ATP protect 8%, KDM4E inh -1%, HPGD inh -10% and Lamin A splicing 1%.
For C=CCn1c(SCc2nc3ccccc3[nH]2)nnc1-c1ccccn1 the results were HttQ103 aggreg -9%, ALDH1A1 inh 6.3µM*, HTT ATP protect -1%, KDM4E inh inconclusive, HPGD inh -10% and Lamin A splicing 8%.
For CCOc1ccc(N2C(=O)Nc3ccccc3C2(O)C(=O)NCc2ccc(F)cc2)cc1 (centres undefined) the results were HttQ103 aggreg 9%, ALDH1A1 inh 18%, HTT ATP protect 7%, KDM4E inh -4% and Lamin A splicing -17%[46 µM].
For COc1ccc(CCNC(=O)Cn2c(=O)n(-c3ccc(C)c(F)c3)c(=O)c3sccc32)cc1OC the results were HttQ103 aggreg -11%, ALDH1A1 inh 6.3µM*, HTT ATP protect -3%, KDM4E inh -8% and Lamin A splicing 10%[46 µM].
Screening COc1cc(OC)cc(-c2nnc(SCC(=O)N3CCCCC3)o2)c1 returned HttQ103 aggreg 5%, ALDH1A1 inh -14%, HTT ATP protect -11%, KDM4E inh -1%, HPGD inh 25µM* and Lamin A splicing -14%.
For Cc1ccc(NCc2nnc(SCC(=O)N3CCc4ccccc43)n2C)cc1 the results were HttQ103 aggreg 9%, ALDH1A1 inh 8.9µM*, HTT ATP protect -16%[10 µM], KDM4E inh 2%, HPGD inh 0% and Lamin A splicing 14%.
N#C/C(=N\Nc1ccc(S(=O)(=O)N2CCCCC2)cc1)C(N)=S was read as HttQ103 aggreg inconclusive, ALDH1A1 inh 13µM*, HTT ATP protect inconclusive, KDM4E inh 1%, HPGD inh -28% and Lamin A splicing inconclusive.
For O=Cc1ccc(Sc2nnc(-c3ccccc3)o2)c([N+](=O)[O-])c1 the results were HttQ103 aggreg inconclusive, ALDH1A1 inh 7.9µM*, HTT ATP protect -10%, KDM4E inh 0%, HPGD inh 14µM* and Lamin A splicing inconclusive.
`S=C(NCCN1CCOCC1)Nc1ccc(Nc2ccccc2)cc1` gave HttQ103 aggreg 11%, ALDH1A1 inh -1%, HTT ATP protect -23% and KDM4E inh 1%.
For COC(=O)CNC(c1ccccc1)c1cc(Br)ccc1NC(=O)CCN1CCOCC1 (centres undefined) the results were HttQ103 aggreg 8%, ALDH1A1 inh -1%, HTT ATP protect -9%[1.9 µM], KDM4E inh 2%, HPGD inh inconclusive and Lamin A splicing inconclusive.
`COc1ccccc1NS(=O)(=O)c1cc(NC(=O)C2CCCC2)ccc1N1CCOCC1` gave HttQ103 aggreg inconclusive, ALDH1A1 inh 10µM*, HTT ATP protect 5%[10 µM], KDM4E inh -18% and Lamin A splicing inconclusive.
O=C(CCn1cccn1)NCc1ccc(Cl)cc1 was read as Lamin A splicing 11%[46 µM].
CN1CCN(c2ccncc2S(=O)(=O)N2CCN(C)CC2)CC1 was read as ALDH1A1 inh 13%[13.5 µM], HTT ATP protect 3%[10 µM] and HPGD inh -5%.
`COc1ccccc1NC(=S)NC(=O)c1c(-c2ccccc2Cl)noc1C` gave HttQ103 aggreg 0%, ALDH1A1 inh 0.89µM*, HTT ATP protect 5% and KDM4E inh -3%.
Screening CN1CCc2c(cc(O)c(O)c2Cl)[C@H](c2cccc(Cl)c2)C1 returned HTT ATP protect -1%[1.9 µM].
